# FMDV antiviral: foot and mouth disease virus antiviral activity. FMDV antiviral cell-based qHTS. Potency, µM (highest dose often 57.9 µM), without a hit: top-dose activity change, negative = inhibition, actives largely listed as inhibitors. actives 1.2% (n = 410,000); calls by dose curve; tested in HEK293T cells; also: read-out not given here; potency is read from the fitted curve at half-maximal effect; nearly all actives have a fitted effect of over 45% in size
# HCMV antiviral: inhibitors of human cytomegalovirus; AID 1259415; activity change, negative = inhibition, % at 57.5 µM; actives 4.5% (n = 410,000); HFF cells, HCMV-luciferase reporter, 72 h; hits give low values; in the data active = activity change below about -60%; inconclusive = no clear call, values can overlap the other calls; inactive = above about -39%
#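 Screen run at 2 compound doses on HFFs infected with reporter HCMV, MOI 1 PFU/cell. Luciferase activity from cell lysates at 72 h post infection gave inhibition relative to buffer-only and Salinomycin wells.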
# RE007 growth inh: less growth of the S. pombe RE007 Vpr strain. S. pombe RE007 Vpr strain, BacTiter-Glo ATP luminescence, 24 h. Potency, µM (series often up to 92.2 µM), without a hit: top-dose activity change, negative = less growth, hits mostly inhibitors. actives 0.21% (n = 360,000); active = well fitted falling curve with a large enough effect; inconclusive = small, poorly fitted or top-dose-only effect; inactive = no such curve, though single readings can be large or run the other way; also: potency is read from the fitted curve at half-maximal effect; nearly all actives have a fitted effect of over 50% in size
#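 Fission yeast RE007 carrying one integrated HIV-1 vpr copy, seeded at OD 0.01 in PMG+AL medium with 23 nL pinned compound. Grown 24 h at 30 degrees; viability read by BacTiter-Glo luminescence after 5 min.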
# Tb PYK inh: inhibitors of Trypanosoma brucei pyruvate kinase. Q57TT1. TbPYK enzyme, Kinase-Glo Plus ATP luminescence, 45 min. Potency, µM (titrated, usually from 76.8 µM), for the others: at the highest dose activity, negative = inhibition, usual class: inhibitors. actives 0.12% (n = 410,000); also: potency is read from the fitted curve at half-maximal effect; nearly all actives have a fitted effect of over 50% in size
#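 In this concentration-response screen, enzyme-free wells defined baseline while DMSO plates tracked drift. Each reaction combined TbPYK, substrate, compound and 130 uM ADP for 45 min at room temperature. Kinase-Glo Plus luminescence gave the signal.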
# Giardia FBPA inh: inhibitors of Giardia lamblia fructose-1,6-bisphosphate aldolase; A8B2U2; purified Giardia FBPA; Potency, µM (titrated, usually from 59.6 µM), inactives show at the top dose activity, negative = inhibition, usual class: inhibitors; actives 0.71% (n = 290,000); AID 2451; also: potency is read from the fitted curve at half-maximal effect; nearly all actives have a fitted effect of over 55% in size
# Target sequence (A8B2U2 whole entry, looked up): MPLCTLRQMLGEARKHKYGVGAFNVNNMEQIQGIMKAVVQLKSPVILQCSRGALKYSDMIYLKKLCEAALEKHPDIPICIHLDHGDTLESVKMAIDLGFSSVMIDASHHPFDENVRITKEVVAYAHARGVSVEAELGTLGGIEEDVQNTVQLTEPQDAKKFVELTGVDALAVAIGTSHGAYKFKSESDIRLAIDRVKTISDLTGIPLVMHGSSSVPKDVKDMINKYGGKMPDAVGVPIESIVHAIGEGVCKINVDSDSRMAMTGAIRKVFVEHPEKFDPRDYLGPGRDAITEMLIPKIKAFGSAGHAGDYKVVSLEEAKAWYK
#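 Giardia FBPA (40 nM reagent) was preincubated 10 min at RT with compound (up to 57.5 uM final), then substrate plus GAPDH/TPI/NAD/arsenate coupling system with diaphorase/resazurin was added; resorufin fluorescence (525/598 nm) was read after 20 min.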
# Sm TGR inh: inhibitors of Schistosoma mansoni thioredoxin glutathione reductase | purified TGR, DTNB reduction, TNB absorbance 405 nm | actives 3% (n = 360,000) | AID 485364 | Q962Y6 | Potency, µM (doses to about 114 µM), inactives show at the top dose activity change, negative = inhibition, most hits filed as inhibitors; also: potency is read from the fitted curve at half-maximal effect; nearly all actives have a fitted effect of over 60% in size
#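 TGR 20 nM + NADPH 100 uM (dispensed conc.), cpd preinc 15 min RT; start with NADPH (500 uM addition) then DTNB (15 mM addition). Kinetic TNB absorbance, 405 nm filter. Four-parameter Hill fit across titration.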
# An asterisk follows results filed as active; ? = inconclusive; . = no result given; + = active, no number; [ ] = remark or other dose. The list is not random: actives were taken first. Their share in the collection is about 7.7%. Unless noted, calls follow the shape of the dose curve; as a rule, active = well fitted curve in the direction sought with a large enough effect; inconclusive = small, poorly fitted or top-dose-only effect, or another doubt; inactive = no such curve, though single readings can be large; an effect the other way counts as inactive or inconclusive. % is scaled to controls: 0 for no effect and ±100 for the full control effect.
SMILES,FMDV antiviral,HCMV antiviral,RE007 growth inh,Tb PYK inh,Giardia FBPA inh,Sm TGR inh
CC1CCN(C(=O)/C(=C\c2ccco2)NC(=O)c2ccccc2)CC1,9%,-7,5%,-2%,2%,-35%
Cc1ccc(Cl)cc1N1CCN(C(=O)C2CCN(S(=O)(=O)Cc3ccccc3)CC2)CC1,?,-12,.,-8%,.,-30%
COc1ccccc1OCC(=O)NNc1c2ccccc2nc2ccccc12,-22%,-92*,2%,3%,11%,3%
COCCCNC(=O)C1CCN(c2ncnc3c2nc2n3CCCCC2)CC1,27%,-16,.,-7%,.,-4%
COc1ccc(Nc2nc3[nH]c(=O)cc(O)c3s2)cc1,-3%,-25,-8%,-1%,?,-5%
Cc1cc(Nc2ccccc2Cl)c2ccccc2n1,?,-73*,-10%,-3%,.,.
Cn1nnnc1Sc1ncnc2scc(-c3ccccc3Cl)c12,-10%,-73*,.,5%,.,4%
O=C1NC(=O)C(Cc2ccc(OCCN3COc4ccccc4C3=O)cc2)S1 (stereo not given),.,.,.,.,21%,.
COc1ccc(S(=O)(=O)N(C)c2ccc(C(=O)N3CCC(C(N)=O)CC3)cc2)cc1,-6%,-15,3%,1%,6%,3%
COc1cccc(-c2nc(NC3CCCC3)c3ccccc3n2)c1O,28µM*,.,-4%,-3%,-1%,0%
Cc1ccc2c(c1)N(C(=O)C1CCN(S(=O)(=O)c3c(C)noc3/C=C/c3ccccc3F)CC1)CCO2,-18%,-14,.,-1%,.,-4%
CCCn1c(=O)c2sccc2n2c(CCCC(=O)NCCc3ccc(Cl)cc3)nnc12,11%,-21,.,-4%,.,-1%
O=C(Nc1nc(-c2ccccc2)cs1)c1ccccc1NS(=O)(=O)c1ccc(F)cc1,?,-100*,-8%,7%,5%,-2%
Cc1ccc(CCNC(=O)C2CCC(=O)N(Cc3ccccc3F)C2)o1 (stereo not given),78%,16,-2%,-10%,.,45µM*
CC(=O)Nc1ccc(N(C(=O)c2ccco2)C(C(=O)NC2CCCCC2)c2ccccc2)cc1 (stereo not given),41%,-64*,-19%,0%,1%,6%
CCS(=O)(=O)NCCc1sc2nc(-c3ccc(OC)cc3)nn2c1C,-25%,?,.,2%,.,-10%
CCN(CC)S(=O)(=O)c1ccc(NC(=O)COc2c(OC)cccc2OC)cc1,32µM*,-7,9%,-4%,-2%,10%[11.4 µM]
Cc1nc2ccn(Cc3cccnc3)c(=O)c2cc1C(=O)NCc1ccc(Cl)cc1,-15%,-19,.,3%,.,12%
CC(=O)COc1ccc2c(c1C)O/C(=C\c1ccco1)C2=O,-1%,54,?,4%,-1%,20µM*
CCc1cccc(C)c1NC(=O)C1CCN(S(=O)(=O)c2c(C)noc2/C=C/c2c(C)cc(C)cc2C)CC1,-14%,?,.,2%,.,3%
Cc1cccc(Sc2ccc([N+](=O)[O-])cc2[N+](=O)[O-])n1,?,-72*,-16%,-4%,?,-30%
C[C@H](NC(=O)c1nc[nH]c1C(=O)NCCCCCNC(=O)OC(C)(C)C)c1ccccc1,40µM*,-36,-3%,-6%,.,0%
CC(C)CNC(=S)N1CCC(C(=O)c2ccc3c(c2)OCCO3)CC1,-13%,-63*,31%,-7%,-1%,.
Cc1ccc(NC(=O)CSCC(=O)Nc2ncc3c(n2)CC(c2ccco2)CC3=O)cc1 (stereo not given),8%,.,14%,-24%,-12%,50µM*
CCCOc1cccc(C2c3c(-c4ccccc4O)n[nH]c3C(=O)N2Cc2ccco2)c1 (stereo not given),-20%,-72*,.,1%,.,14%
